# Results from PubChem BioAssay.
# Activity calls are given as the source filed them. Unless noted, how the calls were made is not given here.
# Columns and labels:
# [1] = anti-His antibody binders, primary screen, artefact control for SMM control protein annotation, biochemical, small-molecule microarray, 635 nm fluorescence (AID 1128); settings: anti-His Alexa647 antibody binding, higher = more signal;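 further: score merges feature fluorescence with signal-to-noise for each printed compound spot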
# [2] = tested on: Human papillomavirus type 1a E7 protein (residues 1-88); test: HPV1a E7 small-molecule binders, primary screen, biochemical, small-molecule microarray, residues 1-88, 635 nm (AID 1129); settings: small-molecule microarray binding, fluorescence 635 nm; higher = more signal
# [3] = target: Focal adhesion kinase 1 (Homo sapiens) (UniProt Q05397); test: small-molecule microarray binders of FAK, primary screen, biochemical, 635/667 nm fluorescence, BSA, DTT (AID 1130); settings: PTK2 binding, 635 nm fluorescence, higher = more signal;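 further: composite of spot emission at 667 nm and signal to noise over triplicate slides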
# [4] = tested on: Fibrinogen (Alexa647-labelled); test: fibrinogen binders on compound microarrays, profiling panel, artefact control for SMM control-protein annotation, biochemical, small-molecule microarray, 635/667 nm fluorescence (AID 1131); settings: fibrinogen-A647 binding fluorescence, higher = more signal;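 further: z-score merges 667 nm fluorescence with per-spot signal-to-noise over triplicate slides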
# [5] = target: Follistatin (Homo sapiens) (UniProt P19883); test: follistatin binders on small-molecule microarrays, primary screen, biochemical, small-molecule microarray, 635/667 nm fluorescence (AID 1132); settings: FST binding, 635 nm fluorescence, higher = more signal
# [6] = target: Fibroblast growth factor 2 (Homo sapiens) (UniProt P09038); test: FGF2 binders on small-molecule microarrays, primary screen, biochemical, small-molecule microarray, 635/667 nm fluorescence (AID 1133); settings: small-molecule microarray binding, FGF2, fluorescence 635/667; higher = more signal
# [7] = mitochondrial membrane potential change in A549 cells, profiling panel, cell-based, JC-1 fluorescence, basal, 24 h, 100 nL (AID 1138); settings: higher = more signal;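 further: A549 lung adenocarcinoma cells under basal conditions with no added stimulus; test concentration not given here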
# Lefty1 = Lefty1 binders on small-molecule microarrays, primary screen, biochemical, small-molecule microarray, 635/667 nm fluorescence (AID 1139); settings: small-molecule microarray binding, fluorescence 635/667; higher = more signal
# [8] = tested on: wheat germ agglutinin (Triticum aestivum), Alexa647-labelled; test: wheat germ agglutinin binders on compound microarrays, profiling panel, artefact control for SMM control-protein annotation, biochemical, small-molecule microarray, 635/667 nm fluorescence (AID 1140); settings: WGA-A647 binding, 635 nm fluorescence, higher = more signal;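 further: score merges 667 nm feature emission with signal to noise over triplicate slides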
# [9] = target: Luciferin 4-monooxygenase (Photinus pyralis) (UniProt P08659); test: firefly luciferase enzyme inhibitors, primary screen, biochemical, luminescence, purified enzyme, 2006 set (AID 1141); settings: SteadyGlo luminescence, 30 min, higher = more signal, called active from +8 up or from −8 down;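 further: cell-free assay with purified firefly luciferase at 100 ng per well in PBS; test concentration not given here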
# [10] = tested on: Wnt5a (protein binding on small-molecule microarray); test: Wnt5a binders on small-molecule microarray, primary screen, biophysical, 635/667 nm fluorescence (AID 1142); settings: 635 nm fluorescence, higher = more signal;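 further: fluorescence read at 667 nm with signal to noise per printed feature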
# [11] = cell viability in Huh7 cells, primary screen, cytotoxicity control for HCV replication inhibitor project, CellTiter-Glo luminescence, basal, 48 h (AID 1143); settings: Huh7 HCV replicon, higher = more signal, called active from +8 up or from −8 down;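 further: Huh7 hepatoma cells carrying a hepatitis C replication reporter with no stimulus; test concentration not given here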
# [12] = P. aeruginosa biofilm formation inhibitors, primary screen, PAO1 strain, BacTiter-Glo luminescence, LB-PBS (AID 1144); settings: 12 h, higher = more signal
# [13] = CREB reporter modulators without forskolin, primary screen, cell-based, PC12, CRE-LacZ reporter, unstimulated (AID 1145); settings: no forskolin, luminescence, 4.5 h, higher = more signal, called active from +8 up or from −8 down
# [14] = CREB reporter modulators under forskolin, primary screen, cell-based, PC12, CRE-LacZ reporter, forskolin-stimulated (AID 1146); settings: luminescence, 4.5 h, higher = more signal, called active from +8 up or from −8 down;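 further: PC12 cells with 6xCRE LacZ reporter stimulated by forskolin 10 µM; beta-galactosidase reporter signal reflecting CREB driven transcription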
# [15] = target: Streptavidin (Streptomyces avidinii) (UniProt P22629); test: streptavidin binders on small-molecule microarray, primary screen, artefact control for SMM compound annotation, biophysical, 635/667 nm fluorescence (AID 1147); settings: streptavidin binding, higher = more signal;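 further: signal reflects streptavidin binding to arrayed compounds as a control protein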
# [16] = small-molecule binders of probe aInhba, primary screen, biochemical, small-molecule microarray, 635/667 nm fluorescence (AID 1148); settings: higher = more signal;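 further: score merges 667nm spot fluorescence with signal-to-noise for antibody binding to printed compounds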
# Torsin-1A (Homo sapiens) [17] = target: Torsin-1A (Homo sapiens) (UniProt O14656); test: torsin A binders from cell lysate, primary screen, small-molecule microarray, wild-type, 635/667 nm (AID 1149); settings: COS7 hTOR1A-WT lysate, 635 nm fluorescence, higher = more signal
# Torsin-1A (Homo sapiens) [18] = target: Torsin-1A (Homo sapiens) (UniProt O14656); test: small-molecule binders of mutant TOR1A in lysate, primary screen, cell lysate, small-molecule microarray, COS7 lysate, 635/667 nm fluorescence (AID 1150); settings: COS7 hTOR1A mutant lysate, 635 nm fluorescence, higher = more signal;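 further: score pools 667 nm emission and signal to noise measuring lysate protein binding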
# [19] = tested on: Sonic hedgehog protein (Shh); test: small-molecule binders of Shh protein, primary screen, biochemical, small-molecule microarray, 635/667 nm fluorescence (AID 1151); settings: small-molecule microarray binding, 635 nm fluorescence; higher = more signal;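 further: Shh protein binding to compounds spotted on small-molecule microarray slides; score combines spot fluorescence intensity with signal-to-noise across triplicate slides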
# Sequence of Luciferin 4-monooxygenase (Photinus pyralis) (P08659 whole entry, looked up): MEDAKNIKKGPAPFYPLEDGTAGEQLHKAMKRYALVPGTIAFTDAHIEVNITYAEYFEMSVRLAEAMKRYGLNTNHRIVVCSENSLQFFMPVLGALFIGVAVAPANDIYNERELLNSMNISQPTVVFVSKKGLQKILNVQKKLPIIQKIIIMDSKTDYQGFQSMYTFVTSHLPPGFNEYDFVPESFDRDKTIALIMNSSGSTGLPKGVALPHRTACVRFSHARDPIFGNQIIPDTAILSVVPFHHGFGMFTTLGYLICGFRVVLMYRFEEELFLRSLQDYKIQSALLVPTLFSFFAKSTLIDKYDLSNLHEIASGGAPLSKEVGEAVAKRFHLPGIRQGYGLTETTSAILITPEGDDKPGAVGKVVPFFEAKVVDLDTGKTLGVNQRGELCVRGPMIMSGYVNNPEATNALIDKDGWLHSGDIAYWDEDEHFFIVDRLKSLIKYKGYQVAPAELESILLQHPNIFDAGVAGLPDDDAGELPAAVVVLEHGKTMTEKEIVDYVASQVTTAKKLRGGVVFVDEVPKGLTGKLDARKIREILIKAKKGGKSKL
# Sequence of Focal adhesion kinase 1 (Homo sapiens) (Q05397 whole entry, looked up): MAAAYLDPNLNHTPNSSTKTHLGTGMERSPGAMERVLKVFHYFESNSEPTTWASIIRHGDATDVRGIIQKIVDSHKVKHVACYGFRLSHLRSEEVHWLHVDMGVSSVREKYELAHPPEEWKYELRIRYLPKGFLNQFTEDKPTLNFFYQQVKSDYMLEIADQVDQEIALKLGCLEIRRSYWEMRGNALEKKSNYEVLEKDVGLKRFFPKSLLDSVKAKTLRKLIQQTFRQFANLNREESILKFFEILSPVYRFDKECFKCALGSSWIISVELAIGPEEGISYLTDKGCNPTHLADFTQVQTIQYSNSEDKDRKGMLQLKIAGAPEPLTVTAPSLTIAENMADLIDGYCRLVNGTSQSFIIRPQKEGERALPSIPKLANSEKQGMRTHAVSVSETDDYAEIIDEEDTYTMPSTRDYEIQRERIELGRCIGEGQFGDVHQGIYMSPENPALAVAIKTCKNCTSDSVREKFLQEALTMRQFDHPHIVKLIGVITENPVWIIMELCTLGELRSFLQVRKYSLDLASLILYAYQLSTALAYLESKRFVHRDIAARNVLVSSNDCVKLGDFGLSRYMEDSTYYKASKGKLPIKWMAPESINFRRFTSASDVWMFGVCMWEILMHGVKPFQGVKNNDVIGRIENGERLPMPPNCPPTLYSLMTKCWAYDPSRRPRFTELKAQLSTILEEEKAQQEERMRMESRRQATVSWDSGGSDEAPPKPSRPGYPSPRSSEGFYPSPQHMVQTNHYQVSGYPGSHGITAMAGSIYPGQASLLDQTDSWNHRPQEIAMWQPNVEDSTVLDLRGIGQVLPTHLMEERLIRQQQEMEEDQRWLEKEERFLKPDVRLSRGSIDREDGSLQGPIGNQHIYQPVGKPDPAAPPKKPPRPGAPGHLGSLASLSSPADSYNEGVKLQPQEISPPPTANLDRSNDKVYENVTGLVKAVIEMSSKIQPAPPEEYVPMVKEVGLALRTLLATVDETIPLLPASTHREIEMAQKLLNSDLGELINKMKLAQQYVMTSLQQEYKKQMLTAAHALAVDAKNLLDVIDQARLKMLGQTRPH
# Sequence of Fibroblast growth factor 2 (Homo sapiens) (P09038 whole entry, looked up): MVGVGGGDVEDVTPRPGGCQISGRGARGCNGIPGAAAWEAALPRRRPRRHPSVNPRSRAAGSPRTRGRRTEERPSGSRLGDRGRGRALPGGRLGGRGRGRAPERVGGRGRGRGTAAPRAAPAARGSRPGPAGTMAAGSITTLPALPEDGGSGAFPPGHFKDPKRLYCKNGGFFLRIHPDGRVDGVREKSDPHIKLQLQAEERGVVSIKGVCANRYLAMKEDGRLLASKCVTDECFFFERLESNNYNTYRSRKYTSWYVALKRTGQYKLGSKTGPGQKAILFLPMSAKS
# Sequence of Follistatin (Homo sapiens) (P19883 whole entry, looked up): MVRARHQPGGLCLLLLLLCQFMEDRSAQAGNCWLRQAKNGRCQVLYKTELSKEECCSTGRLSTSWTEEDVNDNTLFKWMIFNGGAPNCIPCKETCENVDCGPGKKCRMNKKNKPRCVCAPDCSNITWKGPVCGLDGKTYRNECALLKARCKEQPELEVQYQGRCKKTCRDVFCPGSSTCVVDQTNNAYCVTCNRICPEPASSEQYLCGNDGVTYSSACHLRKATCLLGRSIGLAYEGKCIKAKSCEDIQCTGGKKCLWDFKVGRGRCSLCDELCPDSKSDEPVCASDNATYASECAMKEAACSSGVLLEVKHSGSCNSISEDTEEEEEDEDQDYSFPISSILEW
# Sequence of Streptavidin (Streptomyces avidinii) (P22629 whole entry, looked up): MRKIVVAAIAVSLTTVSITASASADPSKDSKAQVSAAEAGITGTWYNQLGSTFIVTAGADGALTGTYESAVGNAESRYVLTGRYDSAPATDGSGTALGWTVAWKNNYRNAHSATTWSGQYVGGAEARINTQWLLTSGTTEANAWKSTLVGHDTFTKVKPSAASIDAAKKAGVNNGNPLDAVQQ
# Sequence of Torsin-1A (Homo sapiens) (O14656 whole entry, looked up): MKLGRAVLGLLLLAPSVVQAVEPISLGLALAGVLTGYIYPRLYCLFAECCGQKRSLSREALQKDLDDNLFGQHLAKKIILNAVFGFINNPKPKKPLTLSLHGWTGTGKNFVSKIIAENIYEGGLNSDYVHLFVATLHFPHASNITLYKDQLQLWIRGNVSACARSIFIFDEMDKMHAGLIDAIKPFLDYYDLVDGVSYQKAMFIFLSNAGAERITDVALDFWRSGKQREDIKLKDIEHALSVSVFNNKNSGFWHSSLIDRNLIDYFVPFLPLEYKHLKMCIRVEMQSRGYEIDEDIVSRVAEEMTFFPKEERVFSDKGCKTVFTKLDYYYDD
Structure (SMILES),composite z-score [1],composite z-score [2],composite z-score [3],composite z-score [4],composite z-score [5],composite z-score [6],z-score [7],composite z-score (Lefty1),composite z-score [8],z-score [9],composite z-score [10],z-score [11],z-score [12],z-score [13],z-score [14],composite z-score [15],composite z-score [16],composite z-score (Torsin-1A (Homo sapiens) [17]),composite z-score (Torsin-1A (Homo sapiens) [18]),composite z-score [19]
COCCOC(=O)N1C(=O)[C@@]2(c3cc(C#CCCO)ccc31)[C@H](c1ccc(O)cc1)N1[C@H](c3ccccc3)[C@H](c3ccccc3)OC(=O)[C@H]1[C@@H]2C(=O)N1CCCCCCC1,2.4,1,0.855,0.771,1.43,1.6,-0.183,1.21,1.06,-0.179 (inactive),0.799,-0.883 (inactive),-0.569 (inactive),0.568 (inactive),-0.268 (inactive),0.825,0.62,0.705,0.667,1.65
CCCC[C@@H]1C[C@H]1[C@@H](NC(=O)c1ccccc1)c1ccc(-c2ccccc2)cc1,0.676,0.818,-0.0867,0.46,0.203,-0.368,-0.232,-0.26,0.348,0.0434 (inactive),-0.0558,-4.35 (inactive),0.257 (inactive),0.0075 (inactive),0.31 (inactive),0.301,-0.0736,-0.256,-0.0118,-1.11
C=C(COC)C(=O)CC[C@@H](OC(=O)c1ccccc1-c1ccccc1C(=O)O)c1ccc(CO)o1,1.73,0.339,0.0109,-0.363,1.05,1.81,-0.789,1.56,-0.407,-3.78 (inactive),1.24,-7.58 (inactive),0.164 (inactive),8.29 (active),5.1 (inactive),-0.517,-0.188,1.67,0.404,1.91
Cc1ccc(S[C@]2(C(=O)NCCN3CCOCC3)CC(=O)N(C3CCCCC3)[C@@H]2c2ccc(CO)cc2)cc1,1.81,1.21,1.02,0.611,0.102,-0.262,1.63,-0.299,0.211,-0.125 (inactive),-0.0482,-0.0065 (inactive),0.314 (inactive),0.802 (inactive),0.893 (inactive),0.893,0.0422,0.18,0.783,0.318
CCOC1=C2C(c3ccc(C)cc3)N(S(=O)(=O)c3ccc(C)cc3)CC2n2c(=O)n(-c3ccccc3)c(=O)n2C1 (stereo not given),0.229,1.16,0.206,0.933,0.876,0.747,0.374,0.53,0.755,1.09 (inactive),0.323,-0.576 (inactive),1.11 (inactive),0.0331 (inactive),0.0749 (inactive),1.09,0.0135,0.301,0.254,0.254
